Measured values reported in PubChem BioAssay (NCATS).
Results filed as inconclusive are left out. Activity calls are given as the source filed them. Calls come from the whole dose curve; as a rule, active = well fitted curve in either direction with a large enough effect (not every such curve was filed as active); inconclusive = small, poorly fitted or top-dose-only effect, or another doubt; inactive = flat fitted curve, though single readings scatter.

biological target: Mitogen-activated protein kinase 10 (Mus musculus) (UniProt Q61831); assay: JNK3 AlphaScreen Assay (AID 530); settings: JNK3 lysate, c-Jun phosphorylation; series mostly up to 57.1 µM; activity change, negative = inhibition: at the top concentration;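 note: kinase came from lysate of stimulated human HepG2 cells; signal reports phosphorylation of biotinylated GST-cJun 1-79 at Ser73 with 10 µM ATP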
Summary of the method: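 Inhibitors reduce antibody binding to phosphorylated biotin-cJun, lowering AlphaScreen luminescence. Lysates from HepG2 cells pre-activated by IL-1beta plus TNF-alpha supplied JNK3; compounds were titrated.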
% is set by controls: 0 for no effect and ±100 for the full control effect.

Activity change, negative = inhibition, inactive:
COC(=O)c1ccc(C(NC(=O)OCc2ccccc2)/C(F)=C/[C@@H](C)C(=O)NCc2nc3ccccc3s2)cc1 (stereo not given in full) -2.14%
COC(=O)c1ccc(C(NC(=O)OCc2ccccc2)/C(F)=C/[C@@H](C)C(=O)NCc2ccc(-c3ccccc3)cc2)cc1 (stereo not given in full) 4.28%
CC1(C(=O)NCCc2c[nH]c3ccccc23)C=CCN1C(=O)c1ccccc1 (stereo not given) -2.09%
COC(=O)c1ccc(C(/C=C/[C@@H](C)C(=O)NCc2cc(C)n(C)n2)NC(=O)OCc2ccccc2)cc1 (stereo not given in full) -3.79%
COC(=O)c1ccc(C(NC(=O)OCc2ccccc2)/C(=C/[C@@H](C)C(=O)NC2CCCCC2)c2cccnc2)cc1 (stereo not given in full) -2.16%
C[C@H](NC(=O)[C@@H]1C[C@H]1[C@@H](NC(=O)OCc1ccccc1)c1ccccc1)c1ccccc1 -1.97%
COC(=O)c1ccc(C(NC(=O)OCc2ccccc2)/C(C)=C/[C@@H](C)C(=O)NCc2cc(F)cc(F)c2)cc1 (stereo not given in full) 2.87%
COC(=O)c1ccc(C(NC(=O)OCc2ccccc2)/C(=C/[C@@H](C)C(=O)NCc2ccc(-c3ccccc3)cc2)c2cccnc2)cc1 (stereo not given in full) -13.5%
COC(=O)c1ccc(C(NC(=O)OCc2ccccc2)/C(F)=C/[C@@H](C)C(=O)NCc2cccnc2)cc1 (stereo not given in full) -2.4%
CC(=O)N1[C@H](C)C=C[C@]1(Cc1ccccc1)C(=O)NCCN1CCOCC1 0.355%
CN(C)C(=O)[C@H]1C[C@@H]1[C@H](NC(=O)OCc1ccccc1)c1ccccc1 -1.45%
CCCCCCN(C(=O)CCCCCN1C(=O)NC(c2ccccc2-c2ccccc2)C(C(=O)OCc2ccccc2)=C1C)C(C(=O)NCCCC)c1ccc(OCC(=O)OC)c(C(=O)OC)c1 (stereo not given) -15.7%
COC(=O)c1ccc(C(NC(=O)OCc2ccccc2)/C(C)=C/[C@@H](C)C(=O)NC2CCCCC2)cc1 (stereo not given in full) -0.569%
COC(=O)c1ccc(C(NC(=O)OCc2ccccc2)/C(C)=C/[C@@H](C)C(=O)NCc2nc3ccccc3s2)cc1 (stereo not given in full) -3.94%
COC(=O)c1ccc(C(NC(=O)OCc2ccccc2)/C(F)=C/[C@@H](C)C(=O)NCCN2CCOCC2)cc1 (stereo not given in full) 14%
CCCCNC(=O)C(c1ccc(-c2ccccc2)cc1)N(CCN1CCOCC1)C(=O)CCCCCN1C(=O)NC(c2ccc([N+](=O)[O-])cc2)C(C(=O)OCc2ccccc2)=C1C (stereo not given) -29%
COC(=O)c1ccc(C(NC(=O)OCc2ccccc2)/C(C)=C/[C@@H](C)C(=O)N2CCN(C)CC2)cc1 (stereo not given in full) -10.4%
COC(=O)c1ccc(C(/C=C/[C@@H](C)C(=O)NCc2ccccc2)NC(=O)OCc2ccccc2)cc1 (stereo not given in full) -1.71%
COC(=O)c1ccc(C(NC(=O)OCc2ccccc2)/C(=C/[C@@H](C)C(=O)N(C)Cc2ccccc2)c2cccnc2)cc1 (stereo not given in full) -12.6%
C[C@]1(C(=O)NCCc2c[nH]c3ccccc23)C=C[C@@H](Cc2ccccc2)N1C(=O)c1ccccc1 -12.7%
COC(=O)c1ccc(C(NC(=O)OCc2ccccc2)/C(C)=C/[C@@H](C)C(=O)NCc2cc(C)on2)cc1 (stereo not given in full) -0.538%
CC(=O)N1[C@H](Cc2ccccc2)C=C[C@]1(C)C(=O)NCc1ccc(C)o1 -0.0853%
CC(=O)N1[C@H](Cc2ccccc2)C=C[C@]1(C)C(=O)NCCN1CCOCC1 3.26%
CNC(=O)[C@@]1(Cc2ccccc2)C=C[C@@H](C)N1C(=O)OC 25.3%
COC(=O)c1ccc(C(/C=C/[C@@H](C)C(=O)N[C@H](C)CO)NC(=O)OCc2ccccc2)cc1 (stereo not given in full) 5.29%
COC(=O)c1ccc(C(NC(=O)OCc2ccccc2)/C(=C/[C@@H](C)C(=O)NCCc2c[nH]c3ccccc23)c2cccnc2)cc1 (stereo not given in full) -10%
COC(=O)c1ccc(C(NC(=O)OCc2ccccc2)/C(=C/[C@@H](C)C(=O)NCc2cc(C)on2)c2cccnc2)cc1 (stereo not given in full) -3.99%
COC(=O)c1ccc(C(NC(=O)OCc2ccccc2)/C(F)=C/[C@@H](C)C(=O)NCc2cc(C)on2)cc1 (stereo not given in full) -1.39%
CC(C)CC1(C(=O)NCC2CC2)C=CCN1C(=O)c1ccccc1 (stereo not given) -17.7%
COC(=O)[C@H](Cc1ccccc1)NC(=O)[C@]1(C)C[C@H]1[C@H](NC(=O)OCc1ccccc1)c1ccccc1 11.2%
COC(=O)c1ccc(C(NC(=O)OCc2ccccc2)/C(=C/[C@@H](C)C(=O)NCc2nc3ccccc3n2C)c2cccnc2)cc1 (stereo not given in full) -29.1%
COC(=O)[C@H](Cc1ccccc1)NC(=O)[C@@]1(C)C[C@@H]1[C@@H](NC(=O)OCc1ccccc1)c1ccccc1 2.3%
COC(=O)c1ccc(C(NC(=O)OCc2ccccc2)/C(=C/[C@@H](C)C(=O)N(C)C)c2cccnc2)cc1 (stereo not given in full) -1.43%
COC(=O)CNC(=O)C1(C)C=CCN1C(=O)c1ccccc1 (stereo not given) -14.5%
COCCNC(=O)[C@H](C)/C=C(\c1cccnc1)C(NC(=O)OCc1ccccc1)c1ccc(C(=O)OC)cc1 (stereo not given in full) -4.75%
CCCCCCN(C(=O)CCCCCN1C(=O)NC(c2ccc(C(C)(C)C)cc2)C(C(=O)OCc2ccccc2)=C1C)C(C(=O)NCCCC)c1ccc(OCC(=O)OC)c(C(=O)OC)c1 (stereo not given) -6.28%
CCCC[C@@H]1C[C@H]1[C@@H](NP(=O)(c1ccccc1)c1ccccc1)c1ccccc1OC 1.1%
COC(=O)c1ccc(C(NC(=O)OCc2ccccc2)/C(=C/[C@@H](C)C(=O)NCC2CC2)c2cccnc2)cc1 (stereo not given in full) 2.14%
C[C@@H]1C=C[C@](Cc2ccccc2)(C(=O)NCC2CC2)N1C(=O)c1ccccc1 1.03%
CC(=O)N1[C@H](C)C=C[C@]1(Cc1ccccc1)C(=O)NCc1cc(F)cc(C(F)(F)F)c1 8.02%
